High-throughput results deposited in PubChem BioAssay by University of Kansas High Throughput Screening Laboratory.
mHTT-CaM PPI inh – disrupts binding of mutant huntingtin to calmodulin | AID 1671202 | inhibition, % at 15 µM | P42858 | 190,000 compounds, 3.6% hits | AlphaScreen His-mHTT/GST-CaM binding, luminescence;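 further: 0% = both proteins with DMSO and 100% = one protein alone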
Pf apPOL inh – Pf-apPOL DNA polymerase inhibition; Recombinant Pf-apPOL, molecular beacon fluorescence, 1.5 h; inhibition, % at 10 µM; 210,000 compounds, 0.25% hits; AID 1794808
The depositor's hits bear a star; x = no result shown; + = active, no number; ! = not confirmed by another sample. This excerpt belongs to a sample that is enriched for hits. No stated cut-off is given here; in the data, active means inhibition above about 50%; inactive means the rest.

SMILES | mHTT-CaM PPI inh | Pf apPOL inh
Cc1ccc(C)c(N2CCC(C(=O)Nc3cccc(Cl)c3)C2=O)c1 (configuration not stated) | -16 | -3
Cc1cccc(CNC(=O)c2nn(C)c3c2CN(C(=O)C2CCC2)CC3)c1 | 37 | -10
Nc1ccc(N=Nc2ccccc2)c(N)n1 | 52* | x
CCOc1ccc(C(=O)Nc2cccc(C)c2C)cc1Br | -5 | -7
CC1=NN(c2ccc(C)c(Cl)c2)C(=O)C1 | 91* | -2
COc1ccccc1C(=O)O/N=C1\C=C(C(C)C)C(=O)C=C1C | + | -5
COc1ccccc1-c1cc(C(=O)NCc2ccccn2)n(C)n1 | 100* | -21
CCCCSc1nc2c(c(C(F)(F)F)c1C#N)CC(C)CC2 (configuration not stated) | -88 | x
Cc1cc(N2CCN(C)CC2)nc2ccc(NC(=O)/C=C/c3cccs3)cc12 | 76* | 0
Cc1cccnc1N(C(=O)c1ccccc1F)C(=O)c1ccccc1F | 5 | 0
Cn1nc(C(=O)NCc2ccc3c(c2)OCO3)c2c1CCN(C(=O)Cc1cccs1)C2 | 54* | -5
CCOc1cc([N+](=O)[O-])cc(/C=C2\SC(=O)NC2=O)c1O | 6 | 71*
COc1ccc(-c2csc(Nc3ccc(N(C)C)cc3)n2)cc1OC | 97* | -1
Cc1cccc(C2CC(c3ccccc3Cl)Nc3ncnn32)c1 (configuration not stated) | -7 | 0
COc1cc2oc(-c3ccccc3)cc(=O)c2c(O)c1CN(C)C | 100* | 27
CCn1ccc2sc(C)c(C(=O)N3CCN(c4ccccc4)CC3)c2c1=O | 59* | -7
O=C(NC1CC2CC1CN2C(=O)Nc1ccc2c(c1)CCC2)c1cccs1 (configuration not stated) | 4 | 0
C=CCOc1ccc(C=Nc2ccc(C(C)C)cc2)c(O)c1 | 2 | 4
O=C(Nc1cc(Cl)ccc1O)c1cccc(S(=O)(=O)N2CCCC2)c1 | 51* | -5
COc1ccccc1Nc1c([N+](=O)[O-])c(=O)oc2ccccc12 | 10 | 2
COc1cccc(N2C(=O)C(=Cc3ccc(O)c(O)c3)SC2=S)c1 | 98* | -60
COc1ccc(CC(=O)Nc2ccn(-c3cccc(Cl)c3)n2)cc1 | 4 | -1
COc1ccc(C2=NN(C(=O)c3ccccc3Cl)C(c3cccc([N+](=O)[O-])c3)C2)cc1 (configuration not stated) | 31 | 14
CC1CCN(C(=O)C2c3ccccc3CCN2CC(=O)Nc2ccc(Cl)cc2)CC1 (configuration not stated) | 62* | -4
COc1ccc(C(=O)NC(Nc2ccc([N+](=O)[O-])cc2)C(Cl)(Cl)Cl)cc1 (configuration not stated) | 48 | 2
SMILES | mHTT-CaM PPI inh | Pf apPOL inh
COc1ccccc1N/C=C(\C#N)c1nc(-c2ccc(OC)c(OC)c2)cs1 | 4 | -5
COc1ccc(C(=O)N2CCCC3(C2)Nc2ccccc2NC3=NC(C)(C)C)cc1OC (configuration not stated) | 31 | 2
CSC1=C(C#N)C(c2ccc(Cl)cc2)C(C(C)=O)=C(C)N1 (configuration not stated) | -14 | 0
Cn1nc(C(=O)NCc2ccc(Cl)cc2)c2c1CCN(C(=O)c1cccc(F)c1)C2 | 31 | 2
CC(=O)C1=C(O)C(=O)N(C)C1c1cccc([N+](=O)[O-])c1 (configuration not stated) | 2 | -3
CC1=NN(c2nc(-c3ccc(C)cc3)cs2)C(=O)/C1=C/c1ccc(N(C)C)cc1 | 56* | -9
O=S(=O)(Nc1ccccn1)c1ccc2[nH]c3c(c2c1)CCCCC3 | 2 | -2
CCN1c2cc(C)ccc2-n2cccc2C12CCN(C(=O)NC1CCCC1)CC2 | 72* | -6
Cc1ccnc(NC(c2cccc([N+](=O)[O-])c2)c2ccc3cccnc3c2O)c1 (configuration not stated) | 100* | -1
CCOc1ccc(C2Nc3ccccc3NC3=C2C(=O)CC(c2ccc(OC)c(OC)c2)C3)cc1 (configuration not stated) | 33 | 0
COc1cc(/C=C2\SC(=O)N(Cc3ccc(F)cc3)C2=O)c(Br)cc1O | 75* | 0
Cc1cc(C)cc(NC(=O)Cn2ccc3sccc3c2=O)c1 | -1 | -2
CC(=O)N1CCc2ccccc2C1C(=O)NCc1cc(F)ccc1F (configuration not stated) | 17 | 3
CCC(=O)NC(c1ccco1)c1cc(Cl)c2cccnc2c1O (configuration not stated) | 100* | 6
Cc1nn(C)cc1C(=O)Nc1c(C)n(C)n(-c2ccccc2)c1=O | -9 | -9
COc1ccc(S(=O)(=O)N2CCN(c3cccc(Cl)c3)CC2)cc1 | -8 | -16
CCOc1ccccc1NC(=O)c1c(NCc2ccncc2)sc2c1CCC2 | 29 | -21
COc1cccc(-c2nc(C=Nc3cc(Cl)ccc3Cl)c(O)o2)c1 | 3 | -2
O=C(/C=C/c1ccc2c(c1)OCO2)Nc1c2c(nn1-c1ccc([N+](=O)[O-])cc1)CSC2 | 37 | -2
COc1ccccc1/C=c1\sc2nc(=O)c(Cc3ccccc3)nn2c1=O | 2 | -1
CC(C(=O)Nc1ccc(C(N)=O)cc1)N1C(=O)c2ccccc2C1=O (configuration not stated) | -6 | -5
Cn1ccc2c(-c3cncc4ccccc34)cc3c(c21)C1CCC3O1 (configuration not stated) | 100* | -3
C=CCn1c(SCc2cc(=O)[nH][nH]2)nc2sc(C)c(C)c2c1=O | 15 | -3
Oc1ccc(C=Nc2ccc(Nc3ccccc3)cc2)cc1 | 100* | -3
CCc1ccc(S(=O)(=O)N=C2C=CC(=O)C(Br)=C2)cc1 | 72* | -3
SMILES | mHTT-CaM PPI inh | Pf apPOL inh
COc1cccc(C=C2Oc3c(CN(C)C)c(O)cc(C)c3C2=O)c1 | 4 | -8
COc1cccc(C2C3=C(CC(C)(C)CC3=O)Nc3nc(-c4cccc(Cl)c4)nn32)c1 (configuration not stated) | 1 | -2
COc1ccc(C2C=C(c3ccc(Cl)cc3)Nc3nc(CCCO)nn32)cc1OC (configuration not stated) | 52* | 12
C=CCOc1cc(=O)[nH]c2ccccc12 | x | -11
COCCCNS(=O)(=O)c1ccc2nc(-c3ccccc3)[nH]c2c1 | 2 | -8
O=C(c1cc(Cl)cc(Cl)c1)N1CCC(=O)N([C@H](COCc2ccccc2)Cc2ccccc2)CC1 | 92* | -3
Cc1cccc(N2C(=O)NC(=O)/C(=C\c3cn(CC(=O)N4CCCC4)c4ccccc34)C2=O)c1C | 5 | -6
Cc1nnc(Nc2ccc(C(=O)N(C)C)cc2)c2ccccc12 | -1 | -2
CCN(CCNC(=O)C1CCCN(c2cnn(C)c(=O)c2)C1)Cc1ccccc1 (configuration not stated) | 6 | -3
CCNC(=O)c1nsc(C(=O)NCc2ccccc2Cl)c1N | -8 | 2
Cc1ccnc(Nc2nc(-c3ccc(Cl)cc3)cs2)c1 | 2 | -3
O=C(NCc1cc(-c2cccs2)on1)c1cc2ccccc2[nH]1 | 9 | -1
CC(=O)N1CCC(CCOc2cccnc2)CC1 | -5 | -4
COc1ccccc1Oc1c(C)oc2c(CN(C)Cc3ccccc3)c(O)ccc2c1=O | 4 | -9
O=C(NC1CC1)c1csc(COc2ccc(Cl)cc2)n1 | -3 | -10
Cc1nc2c(-c3ccc(Cl)cc3)c(C)nn2c(N)c1-c1ccccc1 | -4 | -5
Nc1cccc(-c2nc3ccc(-c4ccc5nc(-c6cccc(N)c6)[nH]c5c4)cc3[nH]2)c1 | 97* | -6
O=C1Nc2ccc(Cl)cc2/C1=c1\sc2n(c1=O)CN(c1cccc(Br)c1)CN=2 | 52* | -6
